Measurements taken from PubChem BioAssay (NCI).
About 83,000 compounds went through this panel and 20% of them were active in at least one assay; those are over-represented in the sample as a whole.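 Negative percent growth values reflect cell death: -40 means 40% of the cells present at the start died, and -100 means all died.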 A number with no mark means an inactive call. Activity calls are given as the source filed them. Rule for the calls: active = growth percent below 10; inactive = the rest.

Legend:
Assay in all cases: NCI-60 one-dose screen, 48 h (100 = growth as untreated, 0 = no growth, -100 = all killed)
Conditions in all cases: 10 µM unless noted
SR leukemia = tested on: SR leukemia
RPMI-8226 leukemia = tested on: RPMI-8226 leukemia
OVCAR-8 ovarian = tested on: OVCAR-8 ovarian
OVCAR-5 ovarian = tested on: OVCAR-5 ovarian
OVCAR-4 ovarian = tested on: OVCAR-4 ovarian
SK-OV-3 ovarian = tested on: SK-OV-3 ovarian
IGROV1 ovarian = tested on: IGROV1 ovarian
HS 578T breast = tested on: HS 578T breast
NCI/ADR-RES ovarian = tested on: NCI/ADR-RES ovarian

Structure (SMILES) | growth (SR leukemia) | growth (RPMI-8226 leukemia) | growth (OVCAR-8 ovarian) | growth (OVCAR-5 ovarian) | growth (OVCAR-4 ovarian) | growth (SK-OV-3 ovarian) | growth (IGROV1 ovarian) | growth (HS 578T breast) | growth (NCI/ADR-RES ovarian)
Oc1ccc(CSc2nnc(-c3ccc(Oc4ccccc4)cc3)n2-c2ccccc2)c2cccnc12 | 45.8% | 7.82% (active) | 16.5% | 42.7% | 17.9% | 14.1% | 11.7% | 18.7% | 6.26% (active)
C/C(=N\NC(=O)CSc1nc2sc3c(c2c(=O)n1-c1ccccc1)CCC(C)C3)c1ccc(Cl)cc1 (configuration not stated) | 6.22% (active) | 24.9% | 18.8% | 50% | 29.3% | 57.4% | 19.2% | 61.9% | 12.4%
Cc1cc(-c2ccc3nc(N)sc3c2)nc2ccc3[nH]ncc3c12 | 13.7% | 39.6% | 41.2% | 57.6% | 61.6% | 31.5% | 33.6% | 6.21% (active) | 13.6%
COc1ccc(-c2nc3cc(Cl)c(Cl)cc3n2CC(=O)N=Nc2c(O)[nH]c3ccc(Br)cc23)cc1 | 36.4% | 31.8% | 12% | -5.99% (active) | -43.9% (active) | 13.5% | -37.9% (active) | -8.55% (active) | -1.87% (active)
COc1ccc(-c2nc(SCC(C)C)nc(N/N=C\c3cccc([N+](=O)[O-])c3)c2C#N)cc1 | 43.5% | 66.9% | 25.5% | 71.5% | 38.7% | 74% | 31.4% | 43% | 51.5%
N#C/C(=C\c1ccc2ccccc2c1)C(=O)Nc1sc2c(c1C#N)CCC2 | 90.9% | 105% | 100% | 111% | 105% | 99.8% | 107% | 104% | 103%
COc1c([C@@H](CC(C)C)OC(C)=O)ccc2c1C(=O)OCc1cc(C)cc(O)c1O2 | 19.1% | 27.6% | 21.2% | 69.4% | 25.9% | 24.3% | 44% | 45.9% | 12.6%
O=C1NC(=O)c2c1c1c3ccccc3ccc1c1[nH]c3ccccc3c21 | -9.49% (active) | 1.6% (active) | 6.43% (active) | 49.6% | 25.8% | 2.2% (active) | 9.53% (active) | 12.7% | 0.105% (active)
COc1cc2oc(-c3cccc(NC(=O)c4cc(NC(=O)[C@H](C)NC(=O)OC(C)(C)C)ccc4C)c3)cc(=O)c2c(OC)c1OC | 25.1% | 45% | 42.6% | 110% | 63.9% | 115% | 60.6% | 38.2% | 87.3%
Nc1nc(-c2cccc([N+](=O)[O-])c2)c(N=Nc2ccccc2[N+](=O)[O-])s1 | 48.5% | 36.4% | 8.47% (active) | 43.5% | -2.02% (active) | -46.6% (active) | 1.09% (active) | 6.64% (active) | 16.8%
CCn1c2ccc(/C=N/OCCCN(C)C)cc2c2cc(/C=N/OCCCN(C)C)ccc21 | -40.8% (active) | -15.9% (active) | -5.7% (active) | 31.1% | 52.7% | 109% | -52.8% (active) | 73.8% | 9.38% (active)
Nc1nc(-c2cccc([N+](=O)[O-])c2)c(N=Nc2ccccc2Cl)s1 | 59.1% | 68.5% | 56.8% | 93.7% | 63.1% | 99.5% | 74.8% | 56.8% | 59.9%
CCOC(=O)c1c(Nc2ccccc2)nn2c(-c3ccc(Br)cc3)ccnc12 | 70.7% | 95.8% | 69.2% | 80.4% | 53.5% | 59.2% | 71% | 62.8% | 59.8%
COc1cc(NC2=C(Cl)C(=O)c3nc(C)ccc3C2=O)cc(OC)c1 | -3.19% (active) | -39.7% (active) | -0.815% (active) | 22% | -93.3% (active) | 93.8% | -23.1% (active) | -32.8% (active) | -1.26% (active)
CCC(CC)n1c(=O)c(SC2=NC3C(NN2)N(CC)C(=O)N3CC)c(C(=O)O)c2ccccc21 (configuration not stated) | 14.4% | 14.4% | 8.01% (active) | 37.3% | 65% | 40.6% | 32.6% | 19.3% | 20.4%
Clc1ccc(-c2csc(N/N=C/c3nc4ccccc4n3C3CC3)n2)cc1 | 96.6% | 100% | 99% | 99.7% | 101% | 108% | 111% | 106% | 102%
C#C[C@]1(O)CC[C@H]2[C@@H]3CC=C4c5sc(Nc6nc(C)cc(OC)n6)nc5CC[C@]4(C)[C@H]3CC[C@@]21C | 12.4% | -0.189% (active) | 73.3% | 78.8% | 88.4% | 47.5% | 66% | -6.82% (active) | 62.7%
CC[C@]12C=CCN3CC[C@]4(C(=C(C(=O)OC)C1)Nc1cc5c(cc14)[C@@H]1[C@H](O5)[C@@H](O)[C@@]4(CC)CC(C(=O)OC)=C5Nc6cc(OC)ccc6[C@@]56CCN1[C@@H]46)[C@@H]32 | 5.56% (active) | -23.3% (active) | 19.5% | 25.4% | 31.2% | 25% | 6.73% (active) | 11.6% | 12.4%
CCCCSc1nnc(-c2ccc(-c3ccc(Cl)cc3)nc2C)o1 | 95.5% | 103% | 109% | 101% | 102% | 111% | 99.1% | 105% | 99.8%
CC(=O)c1sc(Nc2cccc(Nc3nc(C)c(C)s3)c2)nc1C | 38.5% | 67.9% | 43.4% | 83.5% | 51.5% | 25.8% | 26.4% | 52.7% | 55.6%
O=C(CSc1nnc(-c2cccs2)n1-c1ccccc1)Nc1ccc(F)cc1 | 71.6% | 105% | 93.5% | 97.3% | 96.4% | 82.5% | 95.4% | 91.8% | 90.7%
CCCCCCCCNC(=O)c1ccc(Cn2c(CCCC)nc3c(N)nc4ccccc4c32)cc1 | 8.69% (active) | -38% (active) | -10.9% (active) | 75.5% | -54.3% (active) | 76.1% | -37.8% (active) | 87.4% | -62.2% (active)
C#C[C@]1(O)CC[C@H]2[C@@H]3CC=C4c5sc(Nc6ccncc6)nc5CC[C@]4(C)[C@H]3CC[C@@]21C | 4.33% (active) | -26.6% (active) | 51.4% | 38.6% | 59.8% | -38.1% (active) | 24.4% | -33.6% (active) | 33.1%
COc1ccc(NC(=O)[C@H](C)N)cc1C(=O)Nc1cccc(-c2cc(=O)c3c(OC)c(OC)c(OC)cc3o2)c1 | 36.5% | 44.1% | 50.1% | 102% | 62.4% | 115% | 56.7% | 27.8% | 63.8%
CCOC(=O)c1c(NC(=O)c2ccc(F)cc2F)sc2c1CCC(=O)C2 | 88% | 106% | 96.9% | 104% | 102% | 104% | 100% | 103% | 96.8%
CS(=O)c1nccc(-c2c(-c3ccc(F)c(OCc4ccccc4)c3)nc3sccn23)n1 (configuration not stated) | -1.23% (active) | 60.6% | 96.1% | 104% | 102% | 114% | 68.7% | 101% | 102%
CC(=O)Oc1ccc(CCN2C(=O)CSC2=S)cc1 | 68.9% | 37.6% | 103% | 97.9% | 93.8% | 113% | 103% | 100% | 96.4%
Cc1cn(-c2cc(NC(=O)c3cncc(C#Cc4cnc5ccc(O[C@H]6CCOC6)nn45)c3)cc(C(F)(F)F)c2)cn1 | 47.8% | 85.4% | 92.6% | 80.3% | 90.1% | 119% | 65.3% | 73.7% | 101%
